The values that follow come from ChEMBL document CHEMBL3988442, “University of Dundee, Small-Polar-MMV Screening Library” (2021).

The target of assay [1] is T1, Aspartate--tRNA(Asp/Asn) ligase (Mycobacterium tuberculosis (strain ATCC 25618 / H37Rv)) (UniProt P9WFW3). Also: in the data most compounds retested in dose-response had high values.
T1 sequence (whole entry): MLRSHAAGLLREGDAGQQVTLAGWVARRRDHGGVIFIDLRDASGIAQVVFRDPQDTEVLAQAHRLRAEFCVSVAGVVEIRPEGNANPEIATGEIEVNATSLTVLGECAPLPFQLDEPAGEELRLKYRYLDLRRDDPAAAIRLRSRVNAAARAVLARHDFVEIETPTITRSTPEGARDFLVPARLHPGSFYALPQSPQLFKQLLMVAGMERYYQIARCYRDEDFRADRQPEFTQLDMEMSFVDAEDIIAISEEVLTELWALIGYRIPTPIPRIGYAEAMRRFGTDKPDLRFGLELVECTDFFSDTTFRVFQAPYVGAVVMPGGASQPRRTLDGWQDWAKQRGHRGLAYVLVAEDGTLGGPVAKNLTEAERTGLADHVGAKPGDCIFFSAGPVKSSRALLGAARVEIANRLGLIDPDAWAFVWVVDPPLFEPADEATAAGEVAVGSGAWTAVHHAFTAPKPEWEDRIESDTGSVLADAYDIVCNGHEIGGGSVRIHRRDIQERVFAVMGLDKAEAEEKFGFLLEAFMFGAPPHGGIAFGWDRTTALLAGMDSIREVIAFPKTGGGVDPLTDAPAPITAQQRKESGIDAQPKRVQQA
Briefly: Assay for Asp RNA synthetase-1 from Mycobacterium tuberculosis. The class given is functional. Particulars: 30 µM. Further details: scale not given: direction of the effect not stated beside the values.

Assay [2] deals with Shiga toxin 2 (Escherichia coli O157:H7) (UniProt P09385+P09386). In words: E. coli 0.157:H7 Shiga Toxin SOP - stx2 screening assay. It is filed as functional. Further details: scale not given: direction of the effect not stated beside the values. Conditions: 30 µM.

For the compound `COC(=O)COc1cccc(NS(=O)(=O)c2cc(C(=O)O)cs2)c1`, the values for the Percent Effect in assay [1] and in assay [2] were -3.15% and -53.3%, respectively.

Turning to `CCc1nccc(CN2CCCC(c3nn(C)c(=O)n3CC)C2)n1` (stereo not given), the Percent Effect in assay [1] is 1.68%; in assay [2] it was 10.8%.

For `O=C(CCOc1ccc(Cl)cc1)N1CCN(c2cnccn2)CC1`, the Percent Effect in assay [1] was 0.879%; in assay [2] it was -12.7%.

As for `CN(C)C(CNC(=O)c1cccc(-n2cnnn2)c1)c1ccccc1Cl` (stereo not given), the Percent Effect in assay [1] is 3.08%; in assay [2] it was -14.9%.

As for `Fc1ccc(-c2nnc(CN3CCOC(Cn4cncn4)C3)o2)cc1` (stereo not given), the Percent Effect was 1.55% in assay [1] and -15.2% in assay [2].

`CCc1ccc(O)c(C(=O)NC2CCN(S(=O)(=O)CC)CC2)c1`: the results for the Percent Effect in assay [1] and in assay [2] were -3.5% and -13.2%, respectively.

With `COc1ncccc1C(=O)N1CCn2c(COCC3CC3)cnc2C1C` (stereo not given), the Percent Effect in assay [1] was -2.76%; in assay [2], 6.35%.

For the compound `CC(C)N(C)C(=O)C1=NOC2(CCN(C(=O)c3ccc(Cl)cc3)C2)C1` (stereo not given), the Percent Effect in assay [1] was 1.19%; in assay [2], -2.21%.

As for `Cc1ccc2cc(C3(O)CCN(C(=O)CN4CCCC4)CC3)ccc2n1`, the Percent Effect in assay [1] is 1.48%; in assay [2], -47.1%.

In the case of `Cn1ccnc1-c1cccc(NC(=O)NCCCO)c1`, the Percent Effect was -2.56% in assay [1] and -54.8% in assay [2].

As to `O=C(NCCNc1ccc(C(F)(F)F)cn1)c1cncc(Br)c1`, the Percent Effect in assay [1] was found to be 3.26%; in assay [2] it was 28.2%.

Take `COc1cccc(CNC(CN2CCN(C)CC2)c2ccccc2)c1` (stereo not given): the results for the Percent Effect in assay [1] and in assay [2] were 3.94% and -26%, respectively.

Regarding `CCc1noc(CN2CCN(C(=O)N(C)C)CC2)n1`, the results for the Percent Effect in assay [1] and in assay [2] were -1.26% and 5.9%, respectively.

Take `CNC(=O)NC(=O)CN1CCC(c2cccc(F)c2)C1` (stereo not given): the Percent Effect in assay [1] is -0.433%; in assay [2] it was 19.2%.

For the compound `Cc1cccc(CN2C(=O)CO[C@@H]3CN(Cc4nccn4C)C[C@H]32)c1`, the Percent Effect in assay [1] was -0.971%; in assay [2], -7.92%.

As to `CCOC(=O)N1CCN(c2nc(NCCCO)c3ccccc3n2)CC1`, the Percent Effect in assay [1] is 1.68%; in assay [2], -29.9%.

Turning to `O=C(c1cc(=O)[nH]c(=O)[nH]1)N1CCCCC1c1ccc(F)cc1` (stereo not given), the Percent Effect in assay [1] was 0.947%; in assay [2], -12.6%.

In the case of `NC(=O)c1csc(C(=O)N2CCCC(n3ccnc3)C2)c1` (stereo not given), the values for the Percent Effect in assay [1] and in assay [2] were -4.35% and 0.351%, respectively.

For the compound `Cc1ccc(S(=O)(=O)N2C[C@H]3C[C@H](NC(=O)c4ccnn4C)[C@H]3C2)cc1`, the Percent Effect in assay [1] turned out to be 0.283%; in assay [2] it was 8.81%.

Consider `Fc1cccc(CN2CCO[C@H]3[C@@H](OCc4ccccn4)CC[C@@H]32)c1`, for which the Percent Effect in assay [1] is 0.564%; in assay [2], -1.04%.

On to `Cc1cccc(-n2cc(C(=O)N3CCCC(n4ccnc4)C3)nn2)c1` (stereo not given), for which the Percent Effect in assay [1] worked out at 1.58%; in assay [2] it was 7.71%.

`COc1cccc(CN2CCCC(Nc3cccc(F)c3)C2)c1O` (stereo not given): the results for the Percent Effect in assay [1] and in assay [2] were -1.31% and 11.2%, respectively.

On to `CC(=O)Nc1nc(C(=O)N2CCCC(c3cc(C)[nH]n3)C2)cs1` (stereo not given), for which the Percent Effect was 0.141% in assay [1] and -12.2% in assay [2].

Turning to `O=C(NCCCNc1ccccc1)c1scnc1Cl`, the Percent Effect in assay [1] was -0.926%; in assay [2] it was -10.4%.

On to `COCCC(=O)N1CCC2(CN(Cc3ccc(OC)c(F)c3)C2)C1`, for which the Percent Effect in assay [1] was -0.524%; in assay [2], -4.43%.

`O=C(c1cnco1)N1C[C@@H]2CC[C@H](Oc3cccc(F)c3)[C@@H]2C1`: the values for the Percent Effect in assay [1] and in assay [2] were -3.5% and -73.9%, respectively.

Regarding `Cc1nn(CC(=O)N2CCN(c3ccccc3F)CC2)c(C)c1Cl`, the Percent Effect is 8.8% in assay [1] and -39.1% in assay [2].

Consider `Clc1ccc2cccnc2c1CN1CCCC1Cn1cncn1` (stereo not given), for which the Percent Effect was -0.524% in assay [1] and 0.609% in assay [2].

Consider `Cn1ccnc1CN1CCN(Cc2cc(C#N)ccc2F)CC1`, for which the Percent Effect in assay [1] was -5.71%; in assay [2], 17.6%.

For the compound `COc1cccc(OCC2CCCN(C(=O)c3cnc(C)nc3O)C2)c1` (stereo not given), the Percent Effect in assay [1] was -0.346%; in assay [2], 2.77%.

Take `C[C@@H]1CN(C(=O)c2cccs2)C[C@]12CCN(CCN(C)C)C2=O`: the figures for the Percent Effect in assay [1] and in assay [2] were -0.228% and -8.44%, respectively.

As to `CC(=O)Nc1nc(C(=O)N2CCCC2Cn2cc(C)cn2)cs1` (stereo not given), the Percent Effect in assay [1] was -1.84%; in assay [2] it was 20.3%.

Turning to `Clc1cc(CN2CCCC2Cn2cncn2)c2ncccc2c1` (stereo not given), the results for the Percent Effect in assay [1] and in assay [2] were -0.0583% and 6.1%, respectively.

For the compound `Cc1ccc(CC(=O)N2CCCC(c3nc(C)cs3)C2)cn1` (stereo not given), the figures for the Percent Effect in assay [1] and in assay [2] were 2.77% and 7.66%, respectively.

On to `Cc1cnn(CC2CCCN2C(=O)Cc2n[nH]c3ccccc23)c1` (stereo not given), for which the figures for the Percent Effect in assay [1] and in assay [2] were -2.71% and 12.2%, respectively.

`CCn1cc(CN2CCCN(C(=O)CCCn3cncn3)CC2)cn1`: the Percent Effect is -4.34% in assay [1] and -21.5% in assay [2].

On to `COc1ccc(C(=O)N2C[C@@H](CN3CCOCC3)[C@@H](CO)C2)c(C)c1`, for which the Percent Effect in assay [1] is -0.54%; in assay [2], 2.18%.

With `Cc1cnn(CC2CCCCN2CCCS(N)(=O)=O)c1` (stereo not given), the values for the Percent Effect in assay [1] and in assay [2] were -8.36% and -56.9%, respectively.

Regarding `CCSc1cc(C(=O)NCc2ccccc2O)ccn1`, the Percent Effect in assay [1] amounted to 2.33%; in assay [2], 11.7%.

On to `COc1ccccc1OCC(=O)Nc1ncccc1Cl`, for which the Percent Effect in assay [1] is -0.641%; in assay [2], 1.67%.

With `Cc1ccc(-c2cccc(-c3ccn(CCN4CCCC4)n3)c2)nn1`, the Percent Effect in assay [1] is -1.26%; in assay [2] it was -13.8%.

Take `O=C(c1ccnnc1)N1C[C@H]2CCC[C@@]2(COCC2CCOCC2)C1`: the figures for the Percent Effect in assay [1] and in assay [2] were 3.07% and -0.366%, respectively.

As to `N#Cc1cccnc1N1CCC2(CCCN(C3CCOCC3)C2=O)C1` (stereo not given), the Percent Effect in assay [1] is -3.99%; in assay [2] it was -16.3%.

With `COc1ccc(-n2ccc(C(=O)N3CCC(C(N)=O)C3)n2)cc1` (stereo not given), the Percent Effect in assay [1] is 1.17%; in assay [2], 19.6%.

For the compound `COc1ccnc(N2CCN(C(=O)NCc3ccc(C)s3)CC2)n1`, the Percent Effect was -2.05% in assay [1] and 31.8% in assay [2].

Turning to `CC(C)c1ncc(CN2CCCC(CO)C2)cn1` (stereo not given), the Percent Effect is 0.491% in assay [1] and 5.71% in assay [2].

`CSc1ccc(NC(=O)Nc2ccc3c(c2)N(S(C)(=O)=O)CC3)cc1`: the results for the Percent Effect in assay [1] and in assay [2] were -2.32% and -21.8%, respectively.

Regarding `CC(=O)Nc1nc(C2CCN(C(C)=O)CC2)cs1`, the Percent Effect in assay [1] was -1.69%; in assay [2], -0.268%.

As to `NC(=O)C1CCC(NC(=O)COc2ccc(Cl)c(Cl)c2)CC1` (stereo not given), the Percent Effect was 3.91% in assay [1] and -29.1% in assay [2].

In the case of `CNC1CCCN(Cc2noc(C3CC3)n2)C1` (stereo not given), the results for the Percent Effect in assay [1] and in assay [2] were -0.881% and -5.27%, respectively.
